Inconclusive results are not listed. Calls of active or inactive are those of the source. Calls come from the whole dose curve; as a rule, active = well fitted curve in the direction sought with a large enough effect; inconclusive = small, poorly fitted or top-dose-only effect, or another doubt; inactive = no such curve, though single readings can be large; an effect the other way counts as inactive or inconclusive.

Our source for the Potency values is PubChem BioAssay (NCATS).

The nature of experiment [1]: Quantitative High-Throughput drug screen in 47 multiple myeloma cell lines against the NCATS MIPE library collection: FR4_PLB cell viability assay (AID 1918924; note: nearly all actives have a fitted effect of over 35% in size). The gist of the method:
(§1)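 Myeloma cells (500 per well) were exposed to MIPE 4.0 compounds by pin transfer and incubated 48 hours at 37C, 5% CO2. Viability was read as ATP by CellTiter-Glo luminescence, normalised to DMSO (100%) and media-only (0%) wells.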

Experiment [2] is described as follows: Quantitative High-Throughput drug screen in 47 multiple myeloma cell lines against the NCATS MIPE library collection: Delta47_JCRB cell viability assay (AID 1918925; note: nearly all actives have a fitted effect of over 45% in size). The gist of the method:
as §1

Experiment [3] is described as follows: Quantitative High-Throughput drug screen in 47 multiple myeloma cell lines against the NCATS MIPE library collection: EJM_DSMZ cell viability assay (AID 1918926; note: nearly all actives have a fitted effect of over 30% in size). The gist of the method: as §1
Experiment [4] is described as follows: Quantitative High-Throughput drug screen in 47 multiple myeloma cell lines against the NCATS MIPE library collection: ARP1_JJKsccF8 cell viability assay (AID 1918928; note: nearly all actives have a fitted effect of over 40% in size). The gist of the method: (§2)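 CellTiter-Glo luminescence after 48 h exposure gives viability, scaled between DMSO-only (100%) and media-only (0%) controls. Library compounds are pinned onto 500 myeloma cells per well, incubated at 37C with 5% CO2.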

Experiment [5] can be described thus: Quantitative High-Throughput drug screen in 47 multiple myeloma cell lines against the NCATS MIPE library collection: Karpas620_DSMZ cell viability assay (AID 1918959). Note: nearly all actives have a fitted effect of over 30% in size. The essentials: as §1
Experiment [6] is described as follows: Quantitative High-Throughput drug screen in 47 multiple myeloma cell lines against the NCATS MIPE library collection: KMM1_JCRB cell viability assay (AID 1918960). Note: nearly all actives have a fitted effect of over 30% in size. The gist of the method: as §2
Experiment [7] can be described thus: Quantitative High-Throughput drug screen in 47 multiple myeloma cell lines against the NCATS MIPE library collection: JIM3_ECACC cell viability assay (AID 1918963; note: nearly all actives have a fitted effect of over 35% in size). The gist of the method:
as §1

A short description of experiment [8]: Quantitative High-Throughput drug screen in 47 multiple myeloma cell lines against the NCATS MIPE library collection: INA6_PLB cell viability assay (AID 1918965; note: nearly all actives have a fitted effect of over 55% in size). The essentials:
(§3)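 CellTiter-Glo ATP luminescence gave viability after 48 h compound treatment at 37C of 500 multiple myeloma cells per well. Normalisation used DMSO-only wells as 100% and media-only wells as 0% viability; primary qHTS of approved and investigational drugs.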

A short description of experiment [9]: Quantitative High-Throughput drug screen in 47 multiple myeloma cell lines against the NCATS MIPE library collection: JJN3_DSMZ cell viability assay (AID 1918966; note: nearly all actives have a fitted effect of over 50% in size). The gist of the method: as §1
A short description of experiment [10]: Quantitative High-Throughput drug screen in 47 multiple myeloma cell lines against the NCATS MIPE library collection: H1112_PLB cell viability assay (AID 1918967; note: nearly all actives have a fitted effect of over 30% in size). The essentials: as §1
A short description of experiment [11]: Quantitative High-Throughput drug screen in 47 multiple myeloma cell lines against the NCATS MIPE library collection: AMO1_DSMZ cell viability assay (AID 1918927; note: nearly all actives have a fitted effect of over 30% in size). The essentials: as §1
Experiment [12] is described as follows: Quantitative High-Throughput drug screen in 47 multiple myeloma cell lines against the NCATS MIPE library collection: ARD_JJKsccE7 cell viability assay (AID 1918929). The gist of the method:
as §1

The nature of experiment [13]: Quantitative High-Throughput drug screen in 47 multiple myeloma cell lines against the NCATS MIPE library collection: KHM11_PLB cell viability assay (AID 1918962). Note: nearly all actives have a fitted effect of over 35% in size. The gist of the method:
as §1

Experiment [14] in a line: Quantitative High-Throughput drug screen in 47 multiple myeloma cell lines against the NCATS MIPE library collection: Karpas25_ECACC cell viability assay (AID 1918968; note: nearly all actives have a fitted effect of over 35% in size). The gist of the method: as §1
Experiment [15] can be described thus: Quantitative High-Throughput drug screen in 47 multiple myeloma cell lines against the NCATS MIPE library collection: KMS27_JCRB cell viability assay (AID 1918970). Note: nearly all actives have a fitted effect of over 30% in size. The essentials: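 ATP-based viability (CellTiter-Glo luminescence) is measured in cells treated 48 h with approved and investigational drugs at 37 °C. Controls are DMSO-only wells for full viability and media-only wells for none.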

A short description of experiment [16]: Quantitative High-Throughput drug screen in 47 multiple myeloma cell lines against the NCATS MIPE library collection: JIM1_ECACC cell viability assay (AID 1918964). The essentials:
as §1

Experiment [17] is described as follows: Quantitative High-Throughput drug screen in 47 multiple myeloma cell lines against the NCATS MIPE library collection: KMS12BM_JCRB cell viability assay (AID 1918971). Note: nearly all actives have a fitted effect of over 35% in size. The essentials: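 Luminescent ATP measurement with CellTiter-Glo gives viability, scaled between DMSO-only wells (100%) and media-only wells (0%). Cells, 500 per well, faced library compounds for 48 hours at 37C.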

Experiment [18] is described as follows: Quantitative High-Throughput drug screen in 47 multiple myeloma cell lines against the NCATS MIPE library collection: Karpas417_ECACC cell viability assay (AID 1918961). Particulars: Karpas417 myeloma viability, CellTiter-Glo ATP luminescence, 48 h; viability (% of DMSO): at 45.8 µM (top of the series). The essentials: as §3
(In general: Cellular ATP, detected with luciferase, serves as a proxy for viable cell number.)
Potency is the fitted concentration of half-maximal effect.

In the case of `CO[C@H]1CCC(O[C@H]2C[C@H]([C@]3(C)CC[C@]4(C[C@H](O)[C@@H](C)[C@@H]([C@@H](C)C=C(C)C(=O)[C@H](C)C[C@H](C)C(=O)O)O4)O3)O[C@]3(O[C@@H]([C@H]4O[C@@](O)(CO)[C@H](C)C[C@H]4C)C[C@H]3C)[C@H]2C)O[C@H]1C` (stereo not given in full), the Potency in [1] was 3.72 µM (active); in [2], 1.18 µM (active); in experiment [3] it was 3.32 µM (active); in experiment [4] it was 1.18 µM (active); in [5], 0.264 µM (active); in [6], 0.187 µM (active). Further, the Potency in [7] was 0.526 µM (active); in experiment [8] it was 0.526 µM (active); in experiment [9], 0.526 µM (active); in experiment [10] it was 0.662 µM (active).

With `CC[C@@H](C(N)=O)N1CCCC1=O`, the Potency result in [1], in experiment [2], in experiment [3], in experiment [11], in experiment [4] and in experiment [12] was “inactive” throughout. Also, the Potency result in experiment [5], in experiment [6], in [13], in [7], in experiment [8] and in experiment [9] was “inactive” in each case. The Potency entry in experiment [10] and in [14] was “inactive” each time.

In the case of `CCOC(=O)c1c(C(C#N)=CN)c2ccc(Cl)c(Cl)c2n1C`, the Potency result in [1], in experiment [2], in experiment [3], in experiment [11], in experiment [4] and in experiment [5] was “inactive” in each case. The Potency result in experiment [13], in experiment [7], in [10] and in [15] was “inactive” throughout.

On to `COc1cc2cc(c1Cl)N(C)C(=O)C[C@H](OC(=O)C(C)C)[C@]1(C)O[C@H]1[C@H](C)[C@@H]1C[C@@](O)(NC(=O)O1)[C@H](OC)C=CC=C(C)C2`, for which the Potency entry in experiment [1], in experiment [2], in [3], in [11], in experiment [4] and in [12] was “inactive” each time. In addition, the Potency result in experiment [6], in experiment [13], in experiment [7], in experiment [16], in experiment [8] and in experiment [9] was “inactive” each time. Also, the Potency entry in experiment [14], in [15] and in [17] was “inactive” each time.

`C[C@]12CC[C@H]3[C@@H](CCC4=CC(=O)CC[C@@]43C)[C@H]1CC[C@H]2O`: the Potency entry in experiment [1], in experiment [2], in experiment [11], in experiment [4], in [12] and in experiment [5] was “inactive” in each case. Besides, the Potency entry in [13], in experiment [7], in experiment [16], in experiment [8], in experiment [10] and in [14] was “inactive” in each case. Further, in experiment [15], the Potency result is “inactive”.

`CN1[C@H]2CC(O)C[C@H]1[C@H]1O[C@H]12` (stereo not given in full): the Potency in experiment [1] was 26.4 µM (active); in [2], 9.35 µM (active); in experiment [3], 20.9 µM (active); in [4] it was 20.9 µM (active); in experiment [13] it was 14.8 µM (active); in experiment [7], 9.35 µM (active). The Potency was 8.33 µM (active) in experiment [8], 16.6 µM (active) in experiment [10], 5.9 µM (active) in [14] and 18.7 µM (active) in experiment [17]. Moreover, the Potency result in experiment [11], in experiment [12], in experiment [5], in [6] and in experiment [15] was “inactive” in each case.

In the case of `CN[C@@H]1Cc2cccc3[nH]c(=O)n(c23)C1`, the Potency in experiment [1] is 11.8 µM (active). Further, the Potency entry in experiment [2], in experiment [3], in experiment [5], in [6], in experiment [7] and in [8] was “inactive” throughout. The Potency result in [14] and in [15] was “inactive” in each case.

`CCCCCC[C@H]1C(=O)O[C@H](C)[C@H](NC(=O)c2cccc(NC=O)c2O)C(=O)O[C@@H](C)[C@@H]1OC(=O)CC(C)C`: the Potency is 0.0662 µM (active) in experiment [1]; 0.0526 µM (active) in experiment [2]; 0.235 µM (active) in experiment [11]; 0.0418 µM (active) in experiment [4]; 0.372 µM (active) in experiment [12]; 0.935 µM (active) in experiment [5]. Also, the Potency was 0.418 µM (active) in [6]; 0.332 µM (active) in [18]; 0.105 µM (active) in [13]; 0.0469 µM (active) in [7]; 0.372 µM (active) in [16]; 0.0833 µM (active) in experiment [8]. Besides, the Potency is 0.132 µM (active) in experiment [10], 0.166 µM (active) in experiment [14], 0.235 µM (active) in experiment [15] and 6.62 µM (active) in experiment [17].

On to `COC(=O)[C@@H](N)CCCN=C(N)N[N+](=O)[O-]`, for which the Potency result in experiment [1], in experiment [2], in [3], in experiment [11], in experiment [4] and in experiment [12] was “inactive” in each case. The Potency result in experiment [5], in experiment [6], in [7], in experiment [16], in [10] and in experiment [15] was “inactive” each time.

Take `COc1ccc2c(c[n+](C)c3c4cc5c(cc4ccc23)OCO5)c1OC`: the Potency in experiment [1] was 4.18 µM (active); in experiment [2] it was 9.35 µM (active); in experiment [3], 2.96 µM (active); in experiment [11], 6.62 µM (active); in experiment [4], 2.96 µM (active); in experiment [12], 7.43 µM (active). For the same molecule, the Potency in experiment [5] was 5.9 µM (active); in experiment [6] it was 5.9 µM (active); in experiment [13] it was 6.62 µM (active); in experiment [7], 7.43 µM (active); in experiment [16] it was 4.18 µM (active); in [8] it was 8.33 µM (active). In addition, the Potency in experiment [10] was 7.43 µM (active); in [15], 6.62 µM (active); in experiment [17], 3.72 µM (active).

Regarding `CC(=Cc1csc(C)n1)[C@@H]1C[C@H]2O[C@]2(C)CCC[C@H](C)[C@@H](O)[C@@H](C)C(=O)C(C)(C)[C@@H](O)CC(=O)O1`, the Potency entry in experiment [1], in experiment [2], in experiment [3], in experiment [4], in experiment [12] and in [13] was “inactive” in each case. Also, the Potency result in [7], in experiment [8], in experiment [9], in experiment [10], in experiment [14] and in experiment [17] was “inactive” throughout. Besides, the Potency in [11] and in [6] was 0.001 µM (active) throughout.

Consider `C[C@@H]1[C@H](O)[C@@H](C)C=CC=CCCC=CC=CC=CC=C[C@H](O[C@H]2O[C@@H](C)[C@H](O)[C@@H](N)[C@@H]2O)CC2O[C@](O)(C[C@@H](O)[C@H](O)CC[C@@H](O)C[C@@H](O)C[C@@H](O)CC(=O)O[C@H]1C)C[C@H](O)[C@H]2C(=O)O`, for which the Potency entry in experiment [1], in [3], in experiment [11], in [4], in experiment [5] and in experiment [6] was “inactive” in each case. Besides, the Potency entry in experiment [7], in experiment [16], in experiment [9], in experiment [10], in experiment [14] and in [15] was “inactive” throughout.
